The full ranking holds about 18,000 sequences; the median of “log2 normalized intensity” is about 0.36, and the highest 2% start at about 7.3. Many of the other results were omitted from the sample, so the highest values are more common in it than they were.

The test addresses T1, HNF4alpha8 (COS-7 nuclear extract) (Homo sapiens, UniProt P41235-5 1-452).
T1 sequence: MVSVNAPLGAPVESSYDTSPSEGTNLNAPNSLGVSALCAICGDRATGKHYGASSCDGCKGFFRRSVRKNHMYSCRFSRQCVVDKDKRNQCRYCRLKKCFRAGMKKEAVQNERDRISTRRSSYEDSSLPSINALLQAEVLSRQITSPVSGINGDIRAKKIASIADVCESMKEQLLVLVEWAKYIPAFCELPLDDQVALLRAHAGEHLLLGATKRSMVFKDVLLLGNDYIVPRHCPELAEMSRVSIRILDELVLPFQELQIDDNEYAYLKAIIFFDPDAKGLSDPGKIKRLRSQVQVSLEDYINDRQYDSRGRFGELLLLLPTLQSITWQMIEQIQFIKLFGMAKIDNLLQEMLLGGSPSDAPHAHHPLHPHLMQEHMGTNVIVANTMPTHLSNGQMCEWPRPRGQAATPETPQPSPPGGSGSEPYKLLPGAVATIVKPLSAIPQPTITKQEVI
Briefly: protein-binding microarray; COS-7 nuclear extract on double-stranded Agilent 4x180k PBM; binding buffer, salt, pH and temperature not given in the material; high values mean tight binding. The settings on record: chain copies: 2; label: 3' end of strand 1 on the slide; dsDNA, one strand shown. Summed up: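 Binding signal is the background-corrected, normalized gProcessedSignal calculated by Agilent software. It was measured by applying nuclear extracts of COS-7 cells transiently transfected with a human HNF4α isoform expression vector to a custom Agilent SurePrint G3 4x180k array of ~44,000 double-stranded ~60-nt test sequences in quadruplicate, then imaging bound HNF4α on an Agilent G2565CA scanner at 2-µm resolution.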
In the case of “CATGGACTTTGAACCAAGATATGCTAACATGCCTAGGGAGATTAGAGTATCGGTCGA”, the binding signal was 5.27 log2 normalized intensity.
To “CTCTGAGATTCGGTGAGGGATTGTTTAGGTGCCTAGGGAGATTAGAGTATCGGTCGA” belongs 0.829 log2 normalized intensity.
To “GGTGAAATAGCTGAACTATTTAAGGCCTTTGCCTAGGGAGATTAGAGTATCGGTCGA” belongs 0.507 log2 normalized intensity; to “ACCCCTCCACTGGACAGCAGCTACATAAGGGCCTAGGGAGATTAGAGTATCGGTCGA”, 1.83 log2 normalized intensity; to “TGATAAAGGGGGCAAAGGGCATGGGCAGCTGCCTAGGGAGATTAGAGTATCGGTCGA”, 4.41 log2 normalized intensity.
In the case of “CCCCCGCAACTATTTATGAGTCTTGGGAATGCCTAGGGAGATTAGAGTATCGGTCGA”, the binding signal is 0.709 log2 normalized intensity.
Turning to “GGTGATGTGAACCTCGATCCCTGGCTAAGGGCCTAGGGAGATTAGAGTATCGGTCGA”, the binding signal was 2.38 log2 normalized intensity.
The result for “GGACTTCGAATGGTATGCTAGAGTACTTGGGCCTAGGGAGATTAGAGTATCGGTCGA” reads 1.51 log2 normalized intensity; that for “GCAGGGGATGCCCTTTGACCTCTGCTTCCTGCCTAGGGAGATTAGAGTATCGGTCGA”, 8.67 log2 normalized intensity; that for “GCCACCCTCCTCTCTGGGTCAAAGGTCATCGCCTAGGGAGATTAGAGTATCGGTCGA”, 10.2 log2 normalized intensity.
As to “TTATCTTGATGGTTAAAGTCCAATCTTCTGGCCTAGGGAGATTAGAGTATCGGTCGA”, the binding signal was 4.82 log2 normalized intensity.
The result for “ATCTCACACAGTACTTTGTACATGGGAATAGCCTAGGGAGATTAGAGTATCGGTCGA” reads 1.8 log2 normalized intensity; that for “GGGCGAGAGAGTTCTATGGGATGACCTTTGGCCTAGGGAGATTAGAGTATCGGTCGA”, 6.82 log2 normalized intensity.
To “GAATTCTTGACTTTGGACTTTCAAAAGTTAGCCTAGGGAGATTAGAGTATCGGTCGA” belongs 5.14 log2 normalized intensity; to “AATTCATCTCTAAGCTACTGAAAATGACCTGCCTAGGGAGATTAGAGTATCGGTCGA”, 3.88 log2 normalized intensity; to “ATATCTGCCTCAGTAGTAGTGAAAAATGAAGCCTAGGGAGATTAGAGTATCGGTCGA”, 0.637 log2 normalized intensity.
To “GCCATGGACTGCTGACCTTTGAACCCTGAGGCCTAGGGAGATTAGAGTATCGGTCGA” belongs 10.3 log2 normalized intensity; to “TCACCTCGCTCCCCTCCTGTCAGTTTATTTGCCTAGGGAGATTAGAGTATCGGTCGA”, 2.3 log2 normalized intensity.
Take “ATGTGGTATTAACATGTAAATATGACCTTTGCCTAGGGAGATTAGAGTATCGGTCGA”: the binding signal worked out at 8.01 log2 normalized intensity.
The result for “CCATGCTCTTTGGCCTGGCATTTGAGACTAGCCTAGGGAGATTAGAGTATCGGTCGA” reads 0.329 log2 normalized intensity.
To “CCTGGTGACCTTTGTTTGGTCAAATACCTAGCCTAGGGAGATTAGAGTATCGGTCGA” belongs 3.66 log2 normalized intensity; to “GGACTTGATCCAGGGCAAAGGTCATAATTTGCCTAGGGAGATTAGAGTATCGGTCGA”, 7.95 log2 normalized intensity; to “CTTCACCTCCCCTAGACTTACTATTATGCCGCCTAGGGAGATTAGAGTATCGGTCGA”, 1.86 log2 normalized intensity.
The result for “AAGGGCTGAGGTTAAAGTCCACATTCTTTAGCCTAGGGAGATTAGAGTATCGGTCGA” reads 6.82 log2 normalized intensity; that for “TTCTTTTTGAAGCAAAGCCTTTGAGCAGATGCCTAGGGAGATTAGAGTATCGGTCGA”, 0.807 log2 normalized intensity; that for “TTAACACAAGTTATTACCGTGATGTTCGTTGCCTAGGGAGATTAGAGTATCGGTCGA”, 1.14 log2 normalized intensity.
Consider “GGTCCTAAGACTAACCTTTGACCATCCACGGCCTAGGGAGATTAGAGTATCGGTCGA”, for which the binding signal was found to be 6.44 log2 normalized intensity.
To “AAGTCCAAAGTTCTTGGCCAGGCATGGAGAGCCTAGGGAGATTAGAGTATCGGTCGA” belongs 2.75 log2 normalized intensity; to “CACTCATGGTGTTTGCTTTGTGAAGGCTTAGCCTAGGGAGATTAGAGTATCGGTCGA”, 0.417 log2 normalized intensity; to “TGATAGCCATCTGGTGGACTTTGCTCTGCTGCCTAGGGAGATTAGAGTATCGGTCGA”, 8.15 log2 normalized intensity.
To “TTTTCTTGGACTTTGGTCATCCTTTACTTTGCCTAGGGAGATTAGAGTATCGGTCGA” belongs 6.91 log2 normalized intensity.
To “GTAGGGCAGAGGCCAGTTTGATCACAAGACGCCTAGGGAGATTAGAGTATCGGTCGA” belongs -0.285 log2 normalized intensity.
As for “CACTTACAAGTGTACAAAGGTCACTTCTGTGCCTAGGGAGATTAGAGTATCGGTCGA”, the binding signal was determined as 7.03 log2 normalized intensity.
As to “CAACCTCTCCAATGCTATGCTTTTATTTAAGCCTAGGGAGATTAGAGTATCGGTCGA”, the binding signal was determined as -0.995 log2 normalized intensity.
Turning to “TAATCAGAGCAGGAATTCTGATCTTTGACCGCCTAGGGAGATTAGAGTATCGGTCGA”, the binding signal amounted to 7.96 log2 normalized intensity.
The result for “GGGCAGCAAACCTACCTGAACTTTGCCCCAGCCTAGGGAGATTAGAGTATCGGTCGA” reads 8.83 log2 normalized intensity; that for “CCTTTTTGGAATGTGTTTGCATGACTCATAGCCTAGGGAGATTAGAGTATCGGTCGA”, 1.5 log2 normalized intensity.
Consider “TTTTTGGCCTTTACCCCTTGAGTTTGAACTGCCTAGGGAGATTAGAGTATCGGTCGA”, for which the binding signal was found to be 4.12 log2 normalized intensity.
The result for “AAAAAGTCCCTGGTCCCATAGGAAAGTGAGGCCTAGGGAGATTAGAGTATCGGTCGA” reads -0.813 log2 normalized intensity.
The result for “CCCTTCCTGCTTCCAGGCTTGTACCTTGACGCCTAGGGAGATTAGAGTATCGGTCGA” reads 3.23 log2 normalized intensity.
To “AACGGCCCAGGGTTAGAGGATGACCTTCCCGCCTAGGGAGATTAGAGTATCGGTCGA” belongs 3.71 log2 normalized intensity; to “TGCTCTCAGCACACTCTGGTACCATGGATGGCCTAGGGAGATTAGAGTATCGGTCGA”, 0.953 log2 normalized intensity.
With “CTCAAGTGACCTTTGACCTCTGGCCTTTGCGCCTAGGGAGATTAGAGTATCGGTCGA”, the binding signal is 10.3 log2 normalized intensity.
To “GACCTTTGGACTTGATAGAGTTTAAGTCTTGCCTAGGGAGATTAGAGTATCGGTCGA” belongs 7.2 log2 normalized intensity.
To “ATAGCAAAAGTGACCTTTGCTCCAGTTCCCGCCTAGGGAGATTAGAGTATCGGTCGA” belongs 8.52 log2 normalized intensity.
Regarding “GCTATCTTATCTTTGACCTTACCAGCCCACGCCTAGGGAGATTAGAGTATCGGTCGA”, the binding signal came to 2.94 log2 normalized intensity.
The result for “CACAAAAAGGCTGTCACACTTGCCCTTTGCGCCTAGGGAGATTAGAGTATCGGTCGA” reads 5.42 log2 normalized intensity; that for “CCTTGCCACCCACACTGCAGCAAAACTTTAGCCTAGGGAGATTAGAGTATCGGTCGA”, -0.731 log2 normalized intensity; that for “AGTTTCAACTTAACCCCAGTTTAGCAATTTGCCTAGGGAGATTAGAGTATCGGTCGA”, 2.08 log2 normalized intensity.
The result for “AAGGGTCAAGGGTCATTTGTTTTTACAGACGCCTAGGGAGATTAGAGTATCGGTCGA” reads 6.77 log2 normalized intensity; that for “GGGAAGCTGTGTGAAGTGACTTGCCCTGTTGCCTAGGGAGATTAGAGTATCGGTCGA”, 2.3 log2 normalized intensity; that for “TCTCGCTGCTTCGGCCTTTGACCTCGTGATGCCTAGGGAGATTAGAGTATCGGTCGA”, 7.09 log2 normalized intensity.
For “AGGTACTGGTAGCCTGGGCCCCAGGGGACGGCCTAGGGAGATTAGAGTATCGGTCGA”, the binding signal was -0.625 log2 normalized intensity.
The result for “GGTGTGAGAGGGCAAAGGTCACAGCATTAGGCCTAGGGAGATTAGAGTATCGGTCGA” reads 7.08 log2 normalized intensity.

Source of the values: publication PMC10726135, “HNF4α isoforms regulate the circadian balance between carbohydrate and lipid metabolism in the liver”.
